Reference: PubChem BioAssay AID602247 (The Scripps Research Institute Molecular Screening Center, 2012)
Hit rate of the full screen: of about 360,000 compounds, about 80 (0.02%) were called active. Only a selection was taken, and actives are over-represented in it overall. A number with no mark means an inactive call.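 Rule for the calls: active = activation above the run cutoff, the mean activation of all test compounds plus 3 SD (cut at about 40% in these data); inactive = the rest.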

Experiment: nonselective calcium activators in parental CHO-K1 cells, primary screen, counter-screen for M1 PAM project, cell-based, Fluo-8 calcium fluorescence, full deck, 1536-well (AID 602247);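 note: peak over basal fluorescence ratio in a 140 s read after ATP addition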
Conditions: parental CHO-K1, ATP EC20, Fluo-8 calcium fluorescence; at 3 µM; active compounds read high; 0% at ATP EC20, 100% at ATP max

Row | SMILES | activation
1 | CC(=O)Nc1ccc(NC(=O)CSCc2cnn(-c3ccccc3)c2-n2cccc2)cc1 | 1.5%
2 | O=C(CN1C(=O)NC2(CCCC2)C1=O)Nc1cc(C(F)(F)F)ccc1N1CCOCC1 | -14.5%
3 | CCOc1ccccc1N1CCN(C(=S)Nc2ccc(S(N)(=O)=O)cc2)CC1 | 17.3%
4 | COc1cc(CNc2ncn[nH]2)ccc1OCc1ccccc1C | -0.62%
5 | O=C(CSc1nnc(-c2cccs2)n1Cc1ccco1)c1ccc2c(c1)OCO2 | 22.8%
6 | CCOc1cc(/C=N/NC(=O)c2c(C)nc3ccc(Cl)cn23)ccc1O | -3.92%
7 | CC(C)(C)c1ccc(/C=C2\Oc3c(ccc(O)c3CN3CCN(CCO)CC3)C2=O)cc1 | 4.37%
8 | CCOc1cc(/C=N/NC(=O)c2cc(-c3ccccc3)nc3ccccc23)ccc1O | 40.7% (active)
9 | O=[N+]([O-])c1ccc(N2CCN(c3ccc(F)cc3)CC2)cn1 | -7.83%
10 | Cc1ccc([C@H]2N[C@]3(CCCN(Cc4ccccc4)C3=O)[C@H]3C(=O)N(Cc4ccccc4)C(=O)[C@@H]23)cc1 | 1.9%
11 | O=C(O)c1cccc2c1C(=O)N(C1CCCCC1)C2 | 12.5%
12 | COc1ccc(S(=O)(=O)N2CCN(C(=O)c3cc(C)oc3C)CC2)cc1 | 20.2%
13 | CCc1ccc(N2CC(C(=O)NC3=NCCS3)CC2=O)cc1 (stereo not given) | -0.63%
14 | COc1ccc(N2CC(C(=O)NCCS(=O)(=O)N3CCN(c4ccccc4)CC3)CC2=O)cc1 (stereo not given) | -1.18%
15 | Cc1cccc(N2C(=O)C3C(c4ccccc4)OC4(C(=O)c5ccccc5C4=O)C3C2=O)c1 (stereo not given) | 10.9%
16 | Cc1ccc(N2CCN(c3ccc(C)cc3)C2c2ccccn2)cc1 | -7.38%
17 | O=C(NNS(=O)(=O)c1ccc([N+](=O)[O-])cc1)C1CCCCC1 | -9.25%
18 | CCOc1cc(C2C(C(=O)OC(C)C)=C(C)NC3=C2C(=O)CCC3)cc([N+](=O)[O-])c1O (stereo not given) | 14.9%
19 | O=C(OC1CCOC1=O)c1ccc(-c2nc3ccccc3s2)s1 (stereo not given) | 10.6%
20 | Cc1ccc(CC(=O)Nc2cccc(C#N)c2)cc1 | 18.7%
21 | NC(=O)C1(Nc2ccc(-c3ccccc3)cc2)CCCC1 | 0.81%
22 | COc1ccc(OC)c(NC(=O)CSc2nc3cccnc3n2C)c1 | 9.99%
23 | CCOc1ccc(C(=O)Nc2ccc(S(=O)(=O)NCC3CCCO3)cc2)cc1OCC (stereo not given) | -16.7%
24 | CCCC(C(=O)NC1CCCC1)N(C(=O)Cn1nnc(-c2ccc(C)o2)n1)c1cccc(O)c1 (stereo not given) | 13.1%
25 | CCOC(=O)c1sc(N)c(C#N)c1COC(=O)C1=COCCO1 | -16.5%
